# Measured values reported in PubChem BioAssay.
# Values joined by “and” are separate entries in the source; they are usually repeats but may differ in a detail not shown here. Identical values can stand only once. Results filed as inconclusive are left out. Some structures have more than one record in an assay (separate samples or runs), and their calls can disagree. Active and inactive are the calls of the source. Unless noted, no rule for the calls is given here.
# Legend:
# [1] = liver-stage malaria parasite growth inhibition, primary screen, cell-based, HepG2, luciferase luminescence, HepG2 viability (AID 624349; in the data active = parasite load remaining mostly below about 12%, no sharp cut-off; inactive = mostly above about 10%;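 also: 100% = mean of DMSO negative control wells on the same plate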); details: P. berghei liver stage in HepG2, luciferase luminescence, concentration not given here; parasite load remaining: stronger effect = lower value; viability: measured here: HepG2 viability without parasites
# [2] = kinase inhibitors against Plasmodium liver-stage infection, cell-based, known kinase inhibitor set, luminescence, hepatoma host viability (AID 624392); details: Plasmodium liver stage in hepatoma cells, luciferase luminescence, concentration not given here; liver cell % of control: measured here: host liver cell viability; parasite % of control: stronger effect = lower value;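 also: infected cells incubated roughly two days before readout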
# [3] = modulators of glucocorticoid suppression of NF-kB, cell-based, luciferase, IL-1B stimulus, dexamethasone (AID 624486); details: NF-kB luciferase reporter, IL-1B + dexamethasone, luminescence; percent of negative control (+Dex): actives lie on both sides, concentration not given here; z-score: measured here: IL-1B alone, no Dex;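 as to percent of negative control (+Dex): 100% = mean signal of vehicle control wells on the plate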
# [4] = target: Cellular tumor antigen p53 (Homo sapiens) (UniProt P04637); assay: kinase inhibitors altering GFP-p53 stability in HPV16-positive cells, imaging, known kinase inhibitor set, EGFP/DsRed ratio (AID 1053116); details: stronger effect = higher value; EGFP object count: measured here: GFP-p53 positive objects count;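 also: cells exposed to compounds for 24 h at 37 °C before reading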
# Sequence of Cellular tumor antigen p53 (Homo sapiens) (P04637 whole entry, looked up): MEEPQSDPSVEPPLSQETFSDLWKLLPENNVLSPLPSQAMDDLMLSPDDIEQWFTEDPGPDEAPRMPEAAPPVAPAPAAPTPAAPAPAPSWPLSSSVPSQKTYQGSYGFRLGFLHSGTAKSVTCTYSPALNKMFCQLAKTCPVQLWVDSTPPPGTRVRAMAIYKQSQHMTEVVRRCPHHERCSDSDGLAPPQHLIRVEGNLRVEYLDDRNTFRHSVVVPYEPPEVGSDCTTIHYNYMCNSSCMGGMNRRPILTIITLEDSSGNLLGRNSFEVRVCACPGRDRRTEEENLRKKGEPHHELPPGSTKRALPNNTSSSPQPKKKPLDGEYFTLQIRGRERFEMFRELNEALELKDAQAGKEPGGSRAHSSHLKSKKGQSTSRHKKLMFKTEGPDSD
# [5] = IRF3 reporter activation in THP-1 macrophages, cell-based, PMA-stimulated THP-1, luminescence (AID 1053176); details: PMA-differentiated THP-1, IRF3 reporter luminescence; stronger effect = higher value
# [6] = sensitizers of A549 cells to miR-34 induction, primary screen, imaging, A549 dox-inducible miR-34, nuclei and caspase counts (AID 1347080;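 active = compounds whose cell count with miR-34 switched on is under 0.7 times the count with it off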); details: A549 miR-34 inducible, Hoechst nuclei count, 48 h
# [7] = kinase inhibitors altering Pseudomonas killing of worms, whole organism (AID 651566);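 also: tested at 14 µM; sign flipped so higher z means a lower ratio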; details: C. elegans killed by P. aeruginosa, survival ratio
# [8] = activators of macrophage pro-inflammatory response, cell-based, murine, luminescence (AID 652131); details: murine macrophage pro-inflammatory reporter, stronger effect = higher value
# [9] = survival rescue of mitochondrial mutant cells in low glucose, primary screen, MELAS cybrids, Rieske KO mouse fibroblasts, CellTiter-Glo (AID 1508586;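 active = mean z-score across replicates of 1.96 or higher in either the MELAS or the Rieske mutant cell line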;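 also: z relative to plate mean and SD of compound and empty wells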)
# [10] = growth inhibition of DIPG glioma cells, dose response, cell-based, SU-DIPG-XVII, MIPE5.0, CellTiter-Glo, qHTS (AID 1347060; cut-off not given, nearly all actives have AC50 up to about 26 µM;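 also: cells exposed to compound for 48 hours before viability readout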); details: SU-DIPG-XVII viability, CellTiter-Glo ATP luminescence
# [11] = growth inhibition of DIPG glioma cells, dose response, cell-based, JHH-DIPG-1, MIPE4.0, CellTiter-Glo, qHTS (AID 1347062; cut-off not given, nearly all actives have AC50 up to about 27 µM); details: JHH-DIPG-1 viability, CellTiter-Glo ATP luminescence
# [12] = growth inhibition of DIPG glioma cells, dose response, cell-based, SU-DIPG-IV, MIPE4.0, CellTiter-Glo, qHTS (AID 1347063; cut-off not given, nearly all actives have AC50 up to about 30 µM;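 also: compound exposure lasted 48 hours before the viability readout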); details: SU-DIPG-IV viability, CellTiter-Glo ATP luminescence
# [13] = viability loss in pontine glioma line – cell-based, SU-DIPG-XXV, MIPE5.0, CellTiter-Glo, qHTS, dose response (AID 1347065; cut-off not given, nearly all actives have AC50 up to about 26 µM;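 also: cells exposed to compound for 48 hours before ATP readout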); details: CellTiter-Glo ATP luminescence
# [14] = SU-DIPG-VI glioma cell viability, MIPE4.0 library, CellTiter-Glo luminescence, qHTS (AID 1347066; cut-off not given, nearly all actives have AC50 up to about 30 µM;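 also: cells exposed to compound for 48 hours before readout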); details: CellTiter-Glo ATP luminescence
# [15] = SU-DIPG-XXV glioma cell viability, MIPE5.0 library, qHTS (AID 1347068; cut-off not given, nearly all actives have IC50 up to about 30 µM)
# [16] = modifiers of HSF1 nuclear foci, imaging, Selleck Cancer Library (AID 1347162; in the data active = plate-normalised HSF1 focus index below about 0.46); details: human cells, at 10 µM; SSMD: measured here: HSF1 foci SSMD mean; cell count: measured here: cell number; plate-normalised HSF1 focus index: stronger effect = lower value
# [17] = JHH-DIPG-1 glioma cell viability, MIPE5.0 library, CellTiter-Glo luminescence, qHTS (AID 1347067; cut-off not given, nearly all actives have AC50 up to about 26 µM;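 also: cells exposed to compound for 48 hours before readout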); details: JHH-DIPG-1 glioma viability, CellTiter-Glo ATP luminescence
# [18] = stronger effect = lower value, cell number ratio, induced over uninduced
# [19] = measured here: relative caspase fold change +Dox/-Dox
# [20] = measured here: total cells with miR-34 induction, stronger effect = lower value
# [21] = measured here: total cells without miR-34 induction
# [22] = MELAS cybrid survival, CellTiter-Glo 48 h, stronger effect = higher value
# [23] = Rieske KO mouse fibroblast survival, CellTiter-Glo 72 h
compound,measurement,setting,value
CN1C(=O)C(c2c[nH]c3ccccc23)=C(c2c[nH]c3ccccc23)C1=O,parasite load remaining,[1],34.8% (inactive)
same,viability,[1],125%
same,liver cell % of control,[2],87.4%
same,parasite % of control,[2],30.7% (inactive)
same,percent of negative control (+Dex),[3],96.5% (inactive)
same,z-score,[3],-0.615
same,EGFP object count,[4],3
same,EGFP/DsRed ratio,[4],0.0517 (inactive)
same,fraction signal,[5],-0.0095 (inactive)
same,fold change,[6]; [18],0.868 (inactive)
same,fold change,[6]; [19],1.05
same,cell count,[6]; [20],5070
same,cell count,[6]; [21],5840
Cc1c2ccc(N(C)c3ccnc(Nc4cccc(S(N)(=O)=O)c4)n3)cc2nn1C,liver cell % of control,[2],94.3%
same,parasite % of control,[2],100% (inactive)
same,percent of negative control (+Dex),[3],94% (inactive)
same,z-score,[3],0.455
same,z-score,[7],1 (inactive)
same,z-score,[8],-0.277 (inactive)
same,EGFP object count,[4],3.5
same,EGFP/DsRed ratio,[4],0.0613 (inactive)
same,fraction signal,[5],0.0015 (inactive)
same,z-score,[9]; [22],-1.32 (inactive)
same,z-score,[9]; [23],-0.151
Cc1ccc(O)cc1Nc1ccnc2cc(-c3ccccn3)ccc12,liver cell % of control,[2],100%
same,parasite % of control,[2],65.6% (inactive)
same,percent of negative control (+Dex),[3],89.5% (inactive)
same,z-score,[3],-0.24
same,z-score,[7],-1.05 (inactive)
same,z-score,[8],5.39 (inactive)
same,EGFP object count,[4],3.5
same,EGFP/DsRed ratio,[4],0.137 (inactive)
same,fraction signal,[5],0.014 (inactive)
same,z-score,[9]; [22],-0.612
same,z-score,[9]; [23],4.8
Cn1cc(/C=C2\C(=O)Nc3cccnc32)c2ccccc21,liver cell % of control,[2],210%
same,parasite % of control,[2],18.2% (inactive)
same,percent of negative control (+Dex),[3],92.5% (inactive)
same,z-score,[3],0.27
same,z-score,[7],0.915 (inactive)
same,z-score,[8],5.16 (inactive)
same,EGFP object count,[4],4
same,EGFP/DsRed ratio,[4],0.0768 (inactive)
same,fraction signal,[5],-0.0095 (inactive)
same,AC50,[10],8.33 µM (active)
same,outcome,[11],inactive
same,outcome,[12],inactive
same,AC50,[13],9.34 µM (active)
same,outcome,[14],inactive
same,outcome,[15],inactive
same,z-score,[9]; [22],0.351 (inactive)
same,z-score,[9]; [23],-0.515
CC1=C(C(=O)Nc2ccc3[nH]ncc3c2)C(c2ccc(F)cc2)N=C(c2ccc(C(F)(F)F)nc2)N1 (stereo unspecified),liver cell % of control,[2],102%
same,parasite % of control,[2],138% (inactive)
same,percent of negative control (+Dex),[3],86% (inactive)
same,z-score,[3],-1.21
same,z-score,[7],0.02 (inactive)
same,z-score,[8],0.13 (inactive)
same,EGFP object count,[4],2
same,EGFP/DsRed ratio,[4],0.0614 (inactive)
same,fraction signal,[5],-0.004 (inactive)
same,z-score,[9]; [22],-0.75 (inactive)
same,z-score,[9]; [23],-0.3
COc1ccc(-c2nn3ncccc3c2-c2ccnc(Nc3ccc4c(c3)OCCO4)n2)cc1,liver cell % of control,[2],172%
same,parasite % of control,[2],12.5% (active)
same,percent of negative control (+Dex),[3],79% (inactive)
same,z-score,[3],-1.21
same,z-score,[7],1.58 (inactive)
same,z-score,[8],-0.248 (inactive)
same,EGFP object count,[4],1.5
same,EGFP/DsRed ratio,[4],0.0413 (inactive)
same,fraction signal,[5],0.0025 (inactive)
same,z-score,[9]; [22],0.896 (inactive)
same,z-score,[9]; [23],0.839
Nc1nccc(-c2c(-c3ccc(F)cc3)ncn2C2CCNCC2)n1,parasite load remaining,[1],50.2% (inactive)
same,viability,[1],61.1%
same,liver cell % of control,[2],79.4% and 93.7%
same,parasite % of control,[2],77.2% (inactive) and 61.2% (inactive)
same,percent of negative control (+Dex),[3],136% (inactive) and 118% (inactive)
same,z-score,[3],1.59 and 1.56
same,z-score,[7],-0.995 (inactive) and 0.19 (inactive)
same,z-score,[8],15.2 (active) and 4.36 (inactive)
same,EGFP object count,[4],12.5 and 3
same,EGFP/DsRed ratio,[4],0.0782 (inactive) and 0.0295 (inactive)
same,fraction signal,[5],0.0105 (inactive) and -0.008 (inactive)
same,z-score,[9]; [22],-0.885 (inactive) and -0.815 (inactive)
same,z-score,[9]; [23],0.00861 and -0.488
CCn1c(-c2nonc2N)nc2cnc(Oc3cccc(NC(=O)c4ccc(OCCN5CCOCC5)cc4)c3)cc21,liver cell % of control,[2],80.1%
same,parasite % of control,[2],42.7% (inactive)
same,percent of negative control (+Dex),[3],50.5% (inactive)
same,z-score,[3],-3.25
same,z-score,[7],0.625 (inactive)
same,z-score,[8],1.15 (inactive)
same,EGFP object count,[4],3
same,EGFP/DsRed ratio,[4],0.0358 (inactive)
same,fraction signal,[5],0.007 (inactive)
same,outcome,[14],inactive
same,SSMD,[16],0.629
same,cell count,[16],7080
same,plate-normalised HSF1 focus index,[16],1.04 (inactive)
same,z-score,[9]; [22],-0.727 (inactive)
same,z-score,[9]; [23],0.152
COc1ccc(COc2ccc(Cc3cnc(N)nc3N)cc2OC)cc1,parasite load remaining,[1],13.9% (inactive)
same,viability,[1],98.2%
same,liver cell % of control,[2],99.1%
same,parasite % of control,[2],45.5% (inactive)
same,percent of negative control (+Dex),[3],90% (inactive)
same,z-score,[3],-0.44
same,z-score,[7],-0.075 (inactive)
same,z-score,[8],1.35 (inactive)
same,EGFP object count,[4],4.5
same,EGFP/DsRed ratio,[4],0.0511 (inactive)
same,fraction signal,[5],-0.003 (inactive)
same,outcome,[13],inactive
same,outcome,[17],inactive
same,outcome,[15],inactive
same,fold change,[6]; [18],0.931 (inactive)
same,fold change,[6]; [19],0.609
same,cell count,[6]; [20],7300
same,cell count,[6]; [21],7840
same,z-score,[9]; [22],-0.29 (inactive) and -0.397 (inactive)
same,z-score,[9]; [23],-0.126 and -1.03
CCCN(CCS(C)(=O)=O)Cc1ccc(-c2ccc3ncnc(Nc4ccc(OCc5cccc(F)c5)c(Cl)c4)c3c2)o1,liver cell % of control,[2],100%
same,parasite % of control,[2],108% (inactive)
same,percent of negative control (+Dex),[3],74.5% (inactive)
same,z-score,[3],-1.22
same,z-score,[7],1.21 (inactive)
same,z-score,[8],1.79 (inactive)
same,EGFP object count,[4],4.5
same,EGFP/DsRed ratio,[4],0.083 (inactive)
same,fraction signal,[5],-0.0115 (inactive)
same,z-score,[9]; [22],-0.517 (inactive)
same,z-score,[9]; [23],-0.151
c1cc(-c2cnn3nc(N4CCOCC4)ccc23)nc(NC2CC2)n1,liver cell % of control,[2],147%
same,parasite % of control,[2],177% (inactive)
same,percent of negative control (+Dex),[3],59.5% (inactive)
same,z-score,[3],-2.65
same,z-score,[7],-0.225 (inactive)
same,z-score,[8],-1.49 (inactive)
same,EGFP object count,[4],3.5
same,EGFP/DsRed ratio,[4],0.0725 (inactive)
same,fraction signal,[5],-0.008 (inactive)
same,z-score,[9]; [22],0.731 (inactive)
same,z-score,[9]; [23],-0.389
Oc1[nH]c2ccccc2c1C=Nc1ccc(-n2cncn2)cc1,liver cell % of control,[2],80.6%
same,parasite % of control,[2],240% (inactive)
same,percent of negative control (+Dex),[3],142% (active)
same,z-score,[3],4.13
same,z-score,[7],-0.065 (inactive)
same,z-score,[8],3.17 (inactive)
same,EGFP object count,[4],8.5
same,EGFP/DsRed ratio,[4],0.377 (inactive)
same,fraction signal,[5],-0.0045 (inactive)
same,z-score,[9]; [22],0.931 (inactive)
same,z-score,[9]; [23],-0.448
NC(=O)c1ccc(Oc2nccc(-c3c(-c4ccc(F)cc4)ncn3C3CCNCC3)n2)cc1,liver cell % of control,[2],89.2%
same,parasite % of control,[2],144% (inactive)
same,percent of negative control (+Dex),[3],96% (inactive)
same,z-score,[3],0.125
same,z-score,[7],0.14 (inactive)
same,z-score,[8],0.154 (inactive)
same,EGFP object count,[4],8.5
same,EGFP/DsRed ratio,[4],0.173 (inactive)
same,fraction signal,[5],-0.008 (inactive)
same,z-score,[9]; [22],0.243 (inactive)
same,z-score,[9]; [23],-0.477
